Experimental data: the supplement of paper PMC8728848
Only a selection was taken, and the strongest signals are over-represented in it overall.

Tests used:
Experiment in all cases: glycan array binding signal (z-score within array); higher = stronger binding
Settings in all cases: glycan notation: IUPAC condensed, linker removed
[1] = molecular target: Fuc(a1-2)Gal(b1-4)GlcNAc(b1-6)GalNAc
In short: (§1)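 Negative Z-scores can be read as non-binding. The Z-score is calculated within each array and then averaged across arrays of one protein sequence at different concentrations or buffers and across linkers. Arrays, 3228 in all, were curated from the Consortium for Functional Glycomics database and kept only where the protein sequence was available.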

[2] = molecular target: Fuc(a1-2)Gal(b1-4)[Fuc(a1-3)]GlcNAc(b1-2)[Fuc(a1-2)Gal(b1-4)[Fuc(a1-3)]GlcNAc(b1-4)]Man(a1-3)[Fuc(a1-2)Gal(b1-4)[Fuc(a1-3)]GlcNAc(b1-2)Man(a1-6)]Man(b1-4)GlcNAc(b1-4)GlcNAc
In short: as §1

[3] = molecular target: Fuc(a1-2)[Gal(a1-3)]Gal(b1-4)GlcNAc(b1-3)[Fuc(a1-2)[Gal(a1-3)]Gal(b1-4)GlcNAc(b1-6)]GalNAc
In short: as §1

[4] = molecular target: Fuc(a1-2)[Gal(a1-4)]Gal(b1-4)GlcNAc
In short: as §1

[5] = molecular target: Fuc(a1-2)[GalNAc(a1-3)]Gal
In short: as §1

[6] = molecular target: Fuc(a1-2)[GalNAc(a1-3)]Gal(b1-3)GalNAc(a1-3)[Fuc(a1-2)]Gal(b1-4)GlcNAc
In short: as §1

[7] = molecular target: Fuc(a1-2)[GalNAc(a1-3)]Gal(b1-4)GlcNAc(b1-3)Gal(b1-4)GlcNAc
In short: as §1

[8] = molecular target: Fuc(a1-2)[GalNAc(a1-4)]Gal(b1-4)GlcNAc
In short: as §1

[9] = molecular target: Fuc(a1-2)[GalNAc(b1-3)]Gal
In short: as §1

[10] = molecular target: Fuc(a1-3)[Gal(b1-4)]GlcNAc
In short: as §1

[11] = molecular target: Fuc(a1-3)[Gal(b1-4)]GlcNAc(b1-3)Gal(b1-3)[Fuc(a1-4)]GlcNAc
In short: as §1

[12] = molecular target: Fuc(a1-3)[GalNAc(b1-4)]GlcNAc
In short: as §1

[13] = molecular target: Gal(b1-3)GalNAc(b1-3)Gal
In short: as §1

[14] = molecular target: Gal(b1-3)[Fuc(a1-4)]GlcNAc
In short: as §1

[15] = molecular target: Gal(b1-3)[Fuc(a1-4)]GlcNAc(b1-2)Man
In short: as §1

[16] = molecular target: Gal(b1-4)GlcNAc(b1-2)[Gal(b1-4)GlcNAc(b1-6)]Man(a1-6)[GlcNAc(b1-4)][Gal(b1-4)GlcNAc(b1-2)Man(a1-3)]Man(b1-4)GlcNAc(b1-4)GlcNAc
In short: as §1

[17] = molecular target: Gal(b1-4)GlcNAc(b1-3)Gal(b1-4)GlcNAc(b1-2)Man(a1-3)[Gal(b1-4)GlcNAc(b1-3)Gal(b1-4)GlcNAc(b1-2)Man(a1-6)]Man(b1-4)GlcNAc(b1-4)GlcNAc
In short: as §1

[18] = molecular target: Gal(b1-4)GlcNAc(b1-3)Gal(b1-4)GlcNAc(b1-3)Gal(b1-4)GlcNAc(b1-2)Man(a1-3)[Gal(b1-4)GlcNAc(b1-3)Gal(b1-4)GlcNAc(b1-3)Gal(b1-4)GlcNAc(b1-2)Man(a1-6)]Man(b1-4)GlcNAc(b1-4)GlcNAc
In short: as §1

[19] = molecular target: Gal(b1-4)GlcNAc(b1-3)Gal(b1-4)GlcNAc(b1-3)Gal(b1-4)GlcNAc(b1-2)[Gal(b1-4)GlcNAc(b1-3)Gal(b1-4)GlcNAc(b1-3)Gal(b1-4)GlcNAc(b1-6)]Man(a1-6)[Gal(b1-4)GlcNAc(b1-3)Gal(b1-4)GlcNAc(b1-3)Gal(b1-4)GlcNAc(b1-2)Man(a1-3)]Man(b1-4)GlcNAc(b1-4)[Fuc(a1-6)]GlcNAc
In short: as §1

[20] = molecular target: Gal(b1-4)GlcNAc(b1-6)GalNAc
In short: as §1

[21] = molecular target: Gal3S(b1-4)GlcNAc
In short: as §1

[22] = molecular target: GalNAc(b1-3)Gal(a1-4)Gal(b1-4)GlcNAc
In short: as §1

[23] = molecular target: GalNAc(b1-4)GlcNAc
In short: as §1

[24] = molecular target: GalNAc(b1-4)GlcNAc(b1-3)GalNAc(b1-4)GlcNAc
In short: as §1

[25] = molecular target: GalNAc(b1-4)GlcNAc6S
In short: as §1

[26] = molecular target: GalNAc3S(b1-4)[Fuc(a1-3)]GlcNAc
In short: as §1

[27] = molecular target: GlcA(b1-3)GlcNAc
In short: as §1

[28] = molecular target: GlcNAc(a1-4)Gal(b1-4)GlcNAc
In short: as §1

[29] = molecular target: GlcNAc(a1-4)Gal(b1-4)GlcNAc(b1-3)Gal(b1-4)[Fuc(a1-3)]GlcNAc(b1-3)Gal(b1-4)[Fuc(a1-3)]GlcNAc
In short: as §1

[30] = molecular target: GlcNAc(b1-3)Gal(b1-4)GlcNAc(b1-3)[GlcNAc(b1-3)Gal(b1-4)GlcNAc(b1-3)]GalNAc
In short: as §1

[31] = molecular target: GlcNAc(b1-3)[GlcNAc(b1-6)]GalNAc
In short: as §1

[32] = molecular target: GlcNAc(b1-6)GalNAc
In short: as §1

[33] = molecular target: GlcNAc6S(b1-3)Gal(b1-4)GlcNAc
In short: as §1

[34] = molecular target: Neu5Ac(a2-3)Gal(b1-3)GalNAc6S
In short: as §1

[35] = molecular target: Neu5Ac(a2-3)Gal(b1-3)GlcNAc(b1-6)GalNAc
In short: as §1

[36] = molecular target: Neu5Ac(a2-3)Gal(b1-3)[Neu5Ac(a2-6)]GalNAc
In short: as §1

[37] = molecular target: Neu5Ac(a2-3)Gal(b1-4)GlcNAc(b1-6)[Gal(b1-3)]GalNAc
In short: as §1

[38] = molecular target: Neu5Ac(a2-3)Gal(b1-4)[Fuc(a1-3)]GlcNAc(b1-2)Man
In short: as §1

[39] = molecular target: Neu5Ac(a2-3)Gal(b1-4)[Fuc(a1-3)]GlcNAc(b1-6)[Gal(b1-3)]GalNAc
In short: as §1

[40] = molecular target: Neu5Ac(a2-6)Gal(b1-4)GlcNAc(b1-2)Man(a1-6)[Man(a1-3)]Man(b1-4)GlcNAc(b1-4)GlcNAc
In short: as §1

[41] = molecular target: Neu5Ac(a2-6)Gal(b1-4)GlcNAc(b1-2)[Neu5Ac(a2-6)Gal(b1-4)GlcNAc(b1-4)]Man(a1-3)[GlcNAc(b1-4)][Neu5Ac(a2-6)Gal(b1-4)GlcNAc(b1-4)Man(a1-6)]Man(b1-4)GlcNAc(b1-4)GlcNAc
In short: as §1

[42] = molecular target: Neu5Ac(a2-8)Neu5Ac(a2-3)Gal(b1-4)Glc
In short: as §1

[43] = molecular target: Neu5Gc(a2-8)Neu5Gc(a2-6)Gal(b1-4)GlcNAc
In short: as §1

[44] = molecular target: Neu5Gc(b2-6)Gal(b1-4)GlcNAc
In short: as §1

B1: DC-ASGPR-short (Homo sapiens) (protein)
chain: MTRTYENFQYLENKVKVQGFKNGPLPLQSLLQRLRSGPCHLLLSLGLGLLLLVIICVVGFQNSKFQRDLVTLRTDFSNFTSNTVAEIQALTSQGSSLEETIASLKAEVEGFKQERQAVHSEMLLRVQQLVQDLKKLTCQVATLNNNASTEGTCCPVNWVEHQDSCYWFSHSGMSWAEAEKYCQLKNAHLVVINSREEQNFVQKYLGSAYTWMGLSDPEGAWKWVDGTDYATGFQNWKPGQPDDWQGHGLGGGEDCAHFHPDGRWNDDVCQRPYHWVCEAGLGQTSQESH
B1 was tested, and the “glycan array binding signal (z-score)” value [1] was 4.65, the “glycan array binding signal (z-score)” value [2] was -0.192 and the “glycan array binding signal (z-score)” value [3] was -0.17. The “glycan array binding signal (z-score)” value [4] was -0.263, the “glycan array binding signal (z-score)” value [5] was 0.967 and the “glycan array binding signal (z-score)” value [6] was 1.27. For the same binder, the “glycan array binding signal (z-score)” value [7] was 0.335, the “glycan array binding signal (z-score)” value [8] was 3.1 and the “glycan array binding signal (z-score)” value [9] was 4.03. The “glycan array binding signal (z-score)” value [10] was -0.28, the “glycan array binding signal (z-score)” value [11] was -0.284 and the “glycan array binding signal (z-score)” value [12] was 3.04. For the same binder, the “glycan array binding signal (z-score)” value [13] was -0.217, the “glycan array binding signal (z-score)” value [14] was -0.264 and the “glycan array binding signal (z-score)” value [15] was -0.106. The “glycan array binding signal (z-score)” value [16] was -0.282, the “glycan array binding signal (z-score)” value [17] was -0.244 and the “glycan array binding signal (z-score)” value [18] was -0.221. The “glycan array binding signal (z-score)” value [19] was -0.198, the “glycan array binding signal (z-score)” value [20] was 3.52 and the “glycan array binding signal (z-score)” value [21] was -0.271. The “glycan array binding signal (z-score)” value [22] was 6.36, the “glycan array binding signal (z-score)” value [23] was 4.38 and the “glycan array binding signal (z-score)” value [24] was 4.52. For the same binder, the “glycan array binding signal (z-score)” value [25] was 4.1, the “glycan array binding signal (z-score)” value [26] was -0.256 and the “glycan array binding signal (z-score)” value [27] was -0.28. The “glycan array binding signal (z-score)” value [28] was -0.273, the “glycan array binding signal (z-score)” value [29] was -0.266 and the “glycan array binding signal (z-score)” value [30] was -0.295. The “glycan array binding signal (z-score)” value [31] was -0.234, the “glycan array binding signal (z-score)” value [32] was 4.64 and the “glycan array binding signal (z-score)” value [33] was -0.27. For the same binder, the “glycan array binding signal (z-score)” value [34] was -0.279, the “glycan array binding signal (z-score)” value [35] was 5.92 and the “glycan array binding signal (z-score)” value [36] was -0.224. For the same binder, the “glycan array binding signal (z-score)” value [37] was -0.283, the “glycan array binding signal (z-score)” value [38] was -0.238 and the “glycan array binding signal (z-score)” value [39] was -0.285. The “glycan array binding signal (z-score)” value [40] was -0.288, the “glycan array binding signal (z-score)” value [41] was -0.34 and the “glycan array binding signal (z-score)” value [42] was -0.277. For the same binder, the “glycan array binding signal (z-score)” value [43] was -0.279 and the “glycan array binding signal (z-score)” value [44] was -0.278.
